Holding throughout (design): scale not given: direction of the effect not stated beside the values
Assay [1] concerns the target Protein translocase subunit SecA (Escherichia coli (strain K12)) (UniProt P10408). Put plainly: Assay to Identify E. coli SecA ATPase Inhibitors. It counts as functional. To be noted: 30 µM.
Assay [2] addresses T1, Ubiquitin-activating enzyme e1, putative (Leishmania donovani (strain BPK282A1)) (UniProt E9BSI1).
T1 sequence (whole entry): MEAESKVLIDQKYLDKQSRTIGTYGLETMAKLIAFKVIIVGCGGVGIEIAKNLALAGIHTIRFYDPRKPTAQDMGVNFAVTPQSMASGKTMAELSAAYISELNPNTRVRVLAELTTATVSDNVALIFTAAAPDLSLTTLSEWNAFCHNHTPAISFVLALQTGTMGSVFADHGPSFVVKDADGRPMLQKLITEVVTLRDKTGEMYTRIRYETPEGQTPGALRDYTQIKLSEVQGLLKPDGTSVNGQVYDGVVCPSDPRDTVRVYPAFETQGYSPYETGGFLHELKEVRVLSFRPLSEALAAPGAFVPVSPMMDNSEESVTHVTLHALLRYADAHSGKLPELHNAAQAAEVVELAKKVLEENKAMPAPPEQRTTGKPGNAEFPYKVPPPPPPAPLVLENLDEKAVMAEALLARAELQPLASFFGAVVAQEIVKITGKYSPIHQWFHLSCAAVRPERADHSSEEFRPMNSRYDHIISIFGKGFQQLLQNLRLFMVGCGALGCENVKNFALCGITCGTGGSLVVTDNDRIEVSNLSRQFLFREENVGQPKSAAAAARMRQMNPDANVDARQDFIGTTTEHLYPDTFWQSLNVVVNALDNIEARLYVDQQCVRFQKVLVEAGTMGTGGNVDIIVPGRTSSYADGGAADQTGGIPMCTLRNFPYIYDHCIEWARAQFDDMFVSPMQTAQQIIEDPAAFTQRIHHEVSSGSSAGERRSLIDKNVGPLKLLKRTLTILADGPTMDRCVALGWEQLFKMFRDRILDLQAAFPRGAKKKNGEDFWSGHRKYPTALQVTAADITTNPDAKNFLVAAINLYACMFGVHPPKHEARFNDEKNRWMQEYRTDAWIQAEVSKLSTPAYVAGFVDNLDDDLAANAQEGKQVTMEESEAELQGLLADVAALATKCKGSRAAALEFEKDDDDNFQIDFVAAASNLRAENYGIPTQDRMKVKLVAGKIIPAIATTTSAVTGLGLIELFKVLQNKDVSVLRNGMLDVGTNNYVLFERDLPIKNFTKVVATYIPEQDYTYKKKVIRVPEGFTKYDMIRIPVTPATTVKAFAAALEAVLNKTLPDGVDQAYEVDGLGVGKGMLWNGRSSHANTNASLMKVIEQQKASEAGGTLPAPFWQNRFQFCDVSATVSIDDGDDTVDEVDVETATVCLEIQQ
Put plainly: Leishmania donovani Ubiquitin Activating Enzyme (LdE1). In kind it is functional. Particulars: 30 µM.

Assay [3] concerns the target AMP-activated protein kinase, AMPK (Homo sapiens) (UniProt P54646+O43741+P54619+Q9UGJ0+Q9Y478+Q13131+Q9UGI9). Put plainly: AMP-dependent Kinase enzyme assay. An in vitro enzyme assay that detects ADP turnover that is directly proportional to AMPK activity. This uses naive AMPK that is activated during the assay with MK-8722. To be noted: 30 µM. It counts as functional.

For assay [4], the target named is Sialic acid-binding Ig-like lectin 9 (Homo sapiens) (UniProt Q9Y336). The experiment in a line: Hs-Siglec9 ALPHAscreen SOP 20170721. To be noted: 10 µM.
The subject of another assay is Trypanosoma cruzi. Put plainly: Trypanosoma cruzi phosphomannomutase and mannose-1-phosphate guanylyltransferase assay. In kind it is functional. To be noted: 10 µM.
Assay [5] concerns the target T2, Arginase-2, mitochondrial (Homo sapiens) (UniProt P78540).
T2 sequence (whole entry): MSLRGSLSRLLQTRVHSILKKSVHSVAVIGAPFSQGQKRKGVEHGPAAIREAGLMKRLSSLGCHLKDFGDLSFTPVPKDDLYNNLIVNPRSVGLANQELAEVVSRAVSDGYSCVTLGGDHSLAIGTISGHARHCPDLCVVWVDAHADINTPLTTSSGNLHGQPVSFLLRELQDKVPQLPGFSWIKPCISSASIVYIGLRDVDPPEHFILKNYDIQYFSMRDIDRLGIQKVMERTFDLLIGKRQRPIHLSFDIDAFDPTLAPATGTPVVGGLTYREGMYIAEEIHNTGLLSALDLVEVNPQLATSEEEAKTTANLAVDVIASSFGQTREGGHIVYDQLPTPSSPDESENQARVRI
The experiment in a line: in vitro enzyme assay to detect the production of urea directly proportional to the activity of Arginase II. Also: in the data most compounds retested in dose-response had high values. In kind it is functional. To be noted: 33.3 µM.

Assay [6] concerns the target T3, Proteasome subunit beta (Trypanosoma cruzi) (UniProt O96673).
T3 sequence (whole entry): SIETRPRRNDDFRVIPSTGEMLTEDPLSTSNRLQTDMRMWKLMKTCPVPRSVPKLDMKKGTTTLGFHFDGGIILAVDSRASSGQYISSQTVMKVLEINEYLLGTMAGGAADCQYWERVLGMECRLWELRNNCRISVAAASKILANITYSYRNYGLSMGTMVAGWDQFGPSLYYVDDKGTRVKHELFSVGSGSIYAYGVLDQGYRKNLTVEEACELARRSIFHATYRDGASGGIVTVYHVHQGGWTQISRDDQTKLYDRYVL
The experiment in a line: Trypanosoma cruzi proteasome chymotrypsin-like activity (TcProtChymo) assay. Also: in the data most compounds retested in dose-response had high values. It counts as functional. To be noted: 9.37 µM.

Another assay is filed under the species Homo sapiens. Put plainly: To identify inhibition of the IFN signalling (Jak-Stat) pathway via expression of an eGFP reporter gene under the control of an IFN-stimulated response element (ISRE) containing MxA promoter. In kind it is functional. To be noted: 30 µM. (In a reporter assay the amount or activity of a reporter protein is the signal.)
The target in assay [7] is T4, Tyrosyl-tRNA synthetase, putative (Trypanosoma cruzi (strain CL Brener)) (UniProt Q4DSP6).
T4 sequence (whole entry): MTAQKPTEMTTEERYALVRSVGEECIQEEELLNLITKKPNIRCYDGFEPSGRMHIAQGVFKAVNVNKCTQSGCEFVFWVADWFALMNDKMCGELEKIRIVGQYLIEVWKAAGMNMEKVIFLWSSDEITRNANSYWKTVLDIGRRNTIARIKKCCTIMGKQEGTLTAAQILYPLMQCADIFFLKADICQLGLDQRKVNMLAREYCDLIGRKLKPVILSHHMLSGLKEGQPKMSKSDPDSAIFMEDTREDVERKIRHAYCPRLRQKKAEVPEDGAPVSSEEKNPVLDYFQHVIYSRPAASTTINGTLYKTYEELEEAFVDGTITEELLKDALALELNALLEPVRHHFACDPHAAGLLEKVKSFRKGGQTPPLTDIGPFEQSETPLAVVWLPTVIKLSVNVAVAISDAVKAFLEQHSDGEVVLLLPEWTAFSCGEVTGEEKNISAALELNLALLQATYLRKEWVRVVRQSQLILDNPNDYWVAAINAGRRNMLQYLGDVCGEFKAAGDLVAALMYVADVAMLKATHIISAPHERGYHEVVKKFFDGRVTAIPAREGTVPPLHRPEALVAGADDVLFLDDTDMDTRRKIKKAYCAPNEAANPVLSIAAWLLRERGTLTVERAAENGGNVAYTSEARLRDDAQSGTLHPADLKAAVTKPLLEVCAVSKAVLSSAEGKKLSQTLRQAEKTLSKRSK
The experiment in a line: Trypanosoma cruzi tyrosyl tRNA synthetase (TcYRS) _High Tyrosine SOP. Also: in the data most compounds retested in dose-response had high values. In kind it is functional. Particulars: 30 µM.

The target in assay [8] is T4, Tyrosyl-tRNA synthetase, putative (Trypanosoma cruzi (strain CL Brener)). The experiment in a line: Trypanosoma cruzi tyrosyl tRNA synthetase (TcYRS) SOP. It counts as functional. To be noted: 30 µM.
Assay [9] addresses Chromo domain-containing protein 1 (Saccharomyces cerevisiae (strain ATCC 204508 / S288c) (Baker's yeast)) (UniProt P32657). Put plainly: ScCHD-1 Enzyme Inhibition Assay. Also: in the data most compounds retested in dose-response had high values. In kind it is functional. Particulars: 30 µM.

The values below come from ChEMBL document CHEMBL3988442, “University of Dundee, Small-Polar-MMV Screening Library” (2021).

Molecules are shown by their SMILES. For some assays here: Measured potencies and affinities stand elsewhere.

Chain of Protein translocase subunit SecA (Escherichia coli (strain K12)) (P10408 whole entry): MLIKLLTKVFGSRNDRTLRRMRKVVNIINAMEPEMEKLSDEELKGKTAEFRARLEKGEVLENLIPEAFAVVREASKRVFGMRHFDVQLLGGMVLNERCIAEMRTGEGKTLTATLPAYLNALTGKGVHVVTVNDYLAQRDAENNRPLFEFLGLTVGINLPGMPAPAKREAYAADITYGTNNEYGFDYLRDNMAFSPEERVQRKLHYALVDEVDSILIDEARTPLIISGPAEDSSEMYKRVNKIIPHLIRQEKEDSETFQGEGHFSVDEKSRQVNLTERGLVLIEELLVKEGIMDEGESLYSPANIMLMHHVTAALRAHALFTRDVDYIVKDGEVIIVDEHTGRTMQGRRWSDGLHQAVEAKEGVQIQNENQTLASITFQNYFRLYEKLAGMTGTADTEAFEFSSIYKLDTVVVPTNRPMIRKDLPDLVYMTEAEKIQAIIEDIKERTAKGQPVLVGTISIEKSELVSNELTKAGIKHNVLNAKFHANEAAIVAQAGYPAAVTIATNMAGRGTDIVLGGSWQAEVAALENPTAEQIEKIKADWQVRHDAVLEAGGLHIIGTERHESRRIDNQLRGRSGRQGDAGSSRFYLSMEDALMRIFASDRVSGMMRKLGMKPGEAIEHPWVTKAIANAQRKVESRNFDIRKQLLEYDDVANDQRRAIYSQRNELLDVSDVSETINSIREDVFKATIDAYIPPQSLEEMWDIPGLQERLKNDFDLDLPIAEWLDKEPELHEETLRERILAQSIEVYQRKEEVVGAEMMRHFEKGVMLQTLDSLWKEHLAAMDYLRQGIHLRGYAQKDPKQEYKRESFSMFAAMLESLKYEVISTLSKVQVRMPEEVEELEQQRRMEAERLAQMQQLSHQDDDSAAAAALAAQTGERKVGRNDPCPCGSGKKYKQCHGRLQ
Chain of Chromo domain-containing protein 1 (Saccharomyces cerevisiae (strain ATCC 204508 / S288c) (Baker's yeast)) (P32657 whole entry, the tested form may be a part): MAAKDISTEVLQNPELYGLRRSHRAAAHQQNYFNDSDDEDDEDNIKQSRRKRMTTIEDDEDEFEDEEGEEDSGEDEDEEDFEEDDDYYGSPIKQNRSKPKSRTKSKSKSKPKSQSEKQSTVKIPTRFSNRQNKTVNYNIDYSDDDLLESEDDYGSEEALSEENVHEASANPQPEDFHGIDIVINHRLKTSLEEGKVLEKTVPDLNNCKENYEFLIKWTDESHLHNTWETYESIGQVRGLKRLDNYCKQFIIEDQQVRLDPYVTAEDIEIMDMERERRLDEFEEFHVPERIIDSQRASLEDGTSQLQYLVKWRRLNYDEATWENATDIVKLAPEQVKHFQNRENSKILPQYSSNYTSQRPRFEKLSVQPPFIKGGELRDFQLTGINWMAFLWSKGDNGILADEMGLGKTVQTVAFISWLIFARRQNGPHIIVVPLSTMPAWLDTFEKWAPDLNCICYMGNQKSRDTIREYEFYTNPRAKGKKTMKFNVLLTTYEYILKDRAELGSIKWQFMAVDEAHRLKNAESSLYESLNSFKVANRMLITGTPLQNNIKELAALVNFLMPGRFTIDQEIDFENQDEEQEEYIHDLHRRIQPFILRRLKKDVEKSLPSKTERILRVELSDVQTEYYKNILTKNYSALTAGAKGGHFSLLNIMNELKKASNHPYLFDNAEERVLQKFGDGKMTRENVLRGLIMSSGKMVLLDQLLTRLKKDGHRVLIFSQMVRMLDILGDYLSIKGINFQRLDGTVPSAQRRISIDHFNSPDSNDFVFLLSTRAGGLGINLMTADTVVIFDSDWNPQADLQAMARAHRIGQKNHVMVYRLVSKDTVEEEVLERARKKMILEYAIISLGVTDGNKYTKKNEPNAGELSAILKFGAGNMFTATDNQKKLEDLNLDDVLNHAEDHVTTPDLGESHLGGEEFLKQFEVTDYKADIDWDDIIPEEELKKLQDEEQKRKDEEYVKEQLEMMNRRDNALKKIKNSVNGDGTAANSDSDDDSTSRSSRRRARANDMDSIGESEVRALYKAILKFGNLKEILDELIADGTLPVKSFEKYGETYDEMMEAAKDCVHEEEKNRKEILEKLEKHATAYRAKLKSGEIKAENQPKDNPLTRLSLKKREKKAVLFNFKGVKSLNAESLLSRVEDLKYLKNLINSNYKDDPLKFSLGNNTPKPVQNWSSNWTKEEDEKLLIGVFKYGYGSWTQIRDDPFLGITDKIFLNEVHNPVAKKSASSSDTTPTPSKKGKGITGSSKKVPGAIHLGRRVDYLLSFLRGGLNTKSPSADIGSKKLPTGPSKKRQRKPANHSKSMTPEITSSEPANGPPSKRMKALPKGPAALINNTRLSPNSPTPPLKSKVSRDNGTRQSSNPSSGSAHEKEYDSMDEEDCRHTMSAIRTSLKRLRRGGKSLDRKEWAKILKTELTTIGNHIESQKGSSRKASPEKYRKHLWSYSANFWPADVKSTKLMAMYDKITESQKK
Chain of Sialic acid-binding Ig-like lectin 9 (Homo sapiens) (Q9Y336 whole entry): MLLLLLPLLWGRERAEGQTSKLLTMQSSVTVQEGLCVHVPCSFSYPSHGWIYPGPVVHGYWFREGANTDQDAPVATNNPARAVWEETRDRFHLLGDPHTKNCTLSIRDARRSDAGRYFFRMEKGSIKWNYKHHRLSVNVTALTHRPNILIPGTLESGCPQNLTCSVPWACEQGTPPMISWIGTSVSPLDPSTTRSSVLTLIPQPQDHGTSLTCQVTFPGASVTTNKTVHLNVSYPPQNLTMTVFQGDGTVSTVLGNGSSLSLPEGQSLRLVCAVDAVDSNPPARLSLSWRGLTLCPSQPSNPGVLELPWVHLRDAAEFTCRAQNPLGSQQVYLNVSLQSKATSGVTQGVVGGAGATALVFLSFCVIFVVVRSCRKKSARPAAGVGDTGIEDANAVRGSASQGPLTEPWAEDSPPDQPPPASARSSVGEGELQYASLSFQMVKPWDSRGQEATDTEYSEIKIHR

As for `Cc1ccc(NC2CCN(C(=O)Cc3cccc(F)c3)CC2)nn1`, the Percent Effect was -1.31% in assay [1]; 21.6% in [2]; -15.1% in [3]; 7.97% in assay [4]; 7.83% in the assay with Trypanosoma cruzi; -12% in assay [5]. Moreover, the Percent Effect was 6.67% in assay [6]; 6.31% in the assay listed under Homo sapiens; 9.36% in assay [7]; 28.4% in [8]; -10.9% in assay [9].

As for `CN(C)C(=O)COC[C@]12COC[C@H]1CN(CC1CCC1)C2`, the Percent Effect in [1] is 1.38%; in assay [2] it was 2.7%; in assay [3], -10.5%; in assay [4], 19.2%; with Trypanosoma cruzi, 4.79%; in [5], 6.7%. For the same compound, the Percent Effect was 7.12% in assay [6]; 8.3% in the assay listed under Homo sapiens; 2.15% in assay [7]; 3.7% in assay [8]; -9.34% in [9].

For the compound `COCC(=O)N1CCC[C@]2(C(=O)N(C)C)CN(c3ccccn3)C[C@@H]2C1`, the Percent Effect in assay [1] is -2.73%; in assay [2], 5.33%; in assay [3], -3.72%; in [4], 0.562%; with Trypanosoma cruzi, 5.02%; in [5], -50.4%. Further, the Percent Effect in assay [6] was 16.2%; in the assay listed under Homo sapiens, -8.04%; in assay [7] it was 6.25%; in [8], 5%; in assay [9], -8.42%.

Turning to `COc1cccc(CC(=O)N2CCc3ncnc(NC(C)C)c3CC2)c1`, the Percent Effect in [1] was -5.16%; in assay [2], -18.9%; in assay [3], 0.899%; in assay [4], -4.76%; with Trypanosoma cruzi, -3.42%; in [5], -0.319%. The Percent Effect came to 7.38% in assay [6]; 12.2% in the assay filed under Homo sapiens; 3.24% in assay [7]; 7.69% in [8]; 0.23% in assay [9].

In the case of `Cc1nnc(NCc2cccnc2N(C)C)c(C#N)c1C`, the Percent Effect in [1] is -0.868%; in assay [2] it was -5.41%; in [3], -22.1%; in assay [4], 9.49%; with Trypanosoma cruzi, 2.88%; in assay [5], -4.25%. For the same compound, the Percent Effect in [6] was -2.87%; in the assay listed under Homo sapiens, 6.79%; in assay [7], 2.97%; in assay [8] it was 6.1%; in assay [9], 0.273%.

Consider `O=C1NCCN1C1CCCN(Cc2coc(-c3ccc(F)cc3)n2)C1` (stereo not given), for which the Percent Effect is -10.2% in [1]; -8.11% in assay [2]; -13.5% in [3]; 25.4% in assay [4]; 10.9% with Trypanosoma cruzi; -1.29% in [5]. The Percent Effect in [6] was 0.898%; in the assay listed under Homo sapiens, 57.5%; in assay [7], 5.94%; in assay [8] it was 15.8%; in [9], -6.73%.

For `CCn1cnnc1CNC(=O)N1CCN(c2cccs2)CC1`, the Percent Effect in assay [1] is -8.91%; in assay [2] it was 5.2%; in [3], -16.1%; in [4] it was 14.9%; in the assay on Trypanosoma cruzi it was 14.2%; in [5], 1.78%. The Percent Effect in assay [6] was 24.3%; in the assay filed under Homo sapiens it was 7.4%; in assay [7] it was 26.2%; in assay [8] it was 12.2%; in assay [9], -5.95%.

Consider `O=C1OC2(CCNCC2)CN1CC(=O)N1CCCC1c1ccco1` (stereo not given), for which the Percent Effect was -3.11% in assay [1]; 5.41% in [2]; 1.69% in assay [3]; 4.82% in assay [4]; 0.386% in the assay on Trypanosoma cruzi; 2.86% in assay [5]. Besides, the Percent Effect is 19.8% in [6]; -0.46% in the assay listed under Homo sapiens; 5.82% in assay [7]; 19.5% in assay [8]; -4.16% in [9].

In the case of `CCOc1ccc(-n2nnc(C(=O)O)c2-c2ccncc2)cc1`, the Percent Effect in assay [1] is -0.35%; in assay [2], 13.2%; in assay [3], 1.31%; in [4] it was -8.67%; in the assay on Trypanosoma cruzi, 0.292%; in assay [5], 1.18%. The Percent Effect in [6] was 9.11%; in the assay filed under Homo sapiens it was 23.3%; in assay [7] it was 2.13%; in assay [8], 18.2%; in assay [9] it was -5.18%.

As to `COc1cccc(COCC(=O)N2CCCC(n3ccnc3)C2)c1` (stereo not given), the Percent Effect in assay [1] is -4.67%; in [2] it was 18.9%; in assay [3] it was 21.3%; in assay [4], -4.82%; in the assay on Trypanosoma cruzi it was -6.13%; in assay [5] it was 0.802%. In addition, the Percent Effect in [6] is 3.06%; in the assay listed under Homo sapiens, 10.7%; in assay [7], 6.4%; in [8], 11.1%; in [9], -5.14%.
